This is part of a sample that, as a whole, favours compounds with a hit. Of some 83,000 tested, about 20% had one in any assay.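 Values shown are percent growth following 48 h exposure of cells in 96-well plates to a single concentration of compound; below 10 was considered active.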 A number with no mark means an inactive call. Calls of active or inactive are those of the source.
Each compound was assayed on CAKI-1 renal (assay: NCI-60 one-dose screen, 48 h (100 = growth as untreated, 0 = no growth, -100 = all killed)). Details: 10 µM unless noted.
Method: Growth inhibition of the CAKI-1 human tumor cell line is measured as a screen for anti-cancer activity. Cells are grown in 96 well plates and exposed to the test compound for 48 hours. Compounds are tested at a single concentration, which is 10^-5 M for most compounds. The reported endpoint is percent growth (GI% or GIPRCNT), where numbers from 0 - 100% represent growth inhibition, and numbers from -100% - 0 represent cell death. For example, a value of 40 represents 60% growth inhibition. A value of 0 means no net growth occurred over the course of the experiment. A value of -40 indicates 40% of cells at the beginning of the experiment died by the end of the experiment. A value of -100 means all cells are dead at the end of the experiment.
NCI-60 Human Tumor Cell Lines Screen was performed using the standard one-dose NCI protocol, which is described in more detail at https://dtp.cancer.gov/discovery_development/nci-60/default.htm.
Compounds with GIPRCNT values below 10 were considered active. Activity score was based on GIPRCNT using the following formula: […]
Score is 0 for GIPRCNT values of 100 or above, 50 for GIPRCNT values of 0, and 100 for GIPRCNT values of -100.
With `COc1ccc(C2c3[nH]c4ccc(Cl)cc4c3CCN2c2oc(CO)nc2C#N)cc1` (stereo not given) the growth was 36.5%. `O=C(CSc1nnc(-c2ccc(Cl)cc2)n1-c1ccccc1)Nc1cccc(F)c1` was tested, and the growth was 14.1%. `COc1cc2cc(Oc3ccc(NC(=O)Nc4ccc(F)c(C(F)(F)F)c4)cc3)c(C)nc2cc1OCCN(C)C` was tested, and the growth was 85.1%. `O=C(CCCCCCN1CC(=O)N2[C@@H](c3ccccc3Br)c3[nH]c4ccccc4c3C[C@H]2C1=O)NO` showed a growth of 42.2%. `O=C(CSc1nc2ccccc2c(=O)n1-c1ccc(Cl)cc1)N/N=C/c1ccc(Oc2ccc(Cl)cc2)cc1` was tested, and the growth was 33%. With `COc1cc(OC)cc(-c2cc(-c3c[nH]c4ccccc34)nc(-c3c[nH]c4ccccc34)c2C#N)c1` the growth was 91%. `CCCCN1C(=O)/C(=c2\sc3n(c2=O)C2C(NN=3)N(CC)C(=O)N2CC)c2cccc(C)c21` (stereo not given) gave a growth of 35.3%. For `CCN(CC)c1ccc(/C=N/NC(=O)c2ccc(S(N)(=O)=O)cc2)cc1`, the growth was 23%. Compound `CCCN1C=C/C(=C\C(=O)n2ccc3ccccc32)c2ccccc21` has a growth of 60.1%. With `C#CCOc1ccccc1C(OC(=O)c1ccccc1)C(=O)NC(C)(C)C(C)(C)C` (stereo not given) the growth was 63.5%. Compound `CC1=C(SCC(=O)OCCCCCC(C)C)C(=O)c2ccccc2C1=O` has a growth of 80.3%. In the case of `O=C(CSc1nc2ccccc2c(=O)n1-c1ccccc1)N/N=C/c1ccc(Oc2ccc(Cl)cc2)cc1`, the growth is reported as 59.2%. For `Cc1ccc(-c2cc3nc(C(Cl)Cl)nc(-c4ccc(S(=O)(=O)N(C)C)cc4)n3n2)cc1`, the growth was 82.2%. In the case of `COc1ccc(-c2cc(-c3ccc(N(C)C)cc3)n3c(n2)nc2ccccc23)cc1`, the growth is reported as 61.2%. `Cc1cc(=O)oc2cc(OCCCOc3ccc(/C=C/C(=O)Nc4ccc(Br)cc4)cc3)ccc12` showed a growth of 104%. Work on `Cc1ccc2c(n1)C(=O)C(Cl)=C(Nc1cccc(C(F)(F)F)c1)C2=O` yielded a growth of 81.8%. For `N#C/C(=C\c1ccc(-c2ccc(Cl)cc2)o1)C(=O)Nc1ncc(Cc2ccc(Br)cc2)s1`, the growth was -7.28% (active). `O=C(O)c1ccc(-n2c(=O)n(-c3cccc(C(F)(F)F)c3)c(=O)c3cc(-c4ccc(F)cc4F)ccc32)cc1` was tested, and the growth was -6.76% (active). `Cc1ccc(NC2=C(Cl)C(=O)c3nc(C)ccc3C2=O)c(C)c1` was tested, and the growth was 85.5%. `CC(=O)/C(N=Nc1ccc2oc(=O)ccc2c1)=C(\C)O` gave a growth of 33.3%. `COC(=O)CCCNCCCn1ccc2cc(NCc3cccc(-c4ccccc4)c3C)ccc21` showed a growth of 48.4%. `CCCCCCNC(=O)Oc1ccc(/C(=C(/C)c2ccc(Cl)cc2)c2ccc(OCCN3CCCCCC3)cc2)cc1` was tested, and the growth was 64.9%. For `CN1CCN(c2ccc(Nc3nc(NCCNC(=O)c4ccccc4)c4sccc4n3)cc2)CC1`, the growth was 48.3%. Work on `O=C1[C@@H]2Cc3c([nH]c4ccccc34)[C@@H](c3ccc(Cl)cc3)N2C(=O)CN1C1CCN(Cc2ccccc2)CC1` yielded a growth of 26.2%. `CN1CCN(CCCCCC(=O)Nc2nc(-c3cccc(NS(=O)(=O)c4cccc5c(N(C)C)cccc45)c3)cs2)CC1` showed a growth of 74.3%. For `CN1CCN(Cc2ccc(NC(=O)c3cncc(C#Cc4cnc(N)nc4)c3)cc2C(F)(F)F)CC1`, the growth was 0.371% (active). `CCOC(=O)c1cnc2c(-c3ccc(Cl)c(Cl)c3)cnn2c1` gave a growth of 67.2%. Compound `CNC(=O)c1cc(Oc2ccc3c(c2)sc2nc(-c4ccc(N(C)C)cc4)cn23)ccn1` has a growth of 32.3%. In the case of `CCCc1[nH]c(-c2cc(N)ccc2Cl)c2c1C(=O)CCCC2`, the growth is reported as 76.3%. In the case of `Cc1ccc(S(=O)(=O)c2nc(-c3ccc(F)cc3)oc2S(C)(=O)=O)cc1`, the growth is reported as 41.8%. Work on `NS(=O)(=O)c1nnc(/N=C/c2c(O)[nH]c3ccccc23)s1` yielded a growth of 86.5%. `Fc1cccc(Cl)c1/C=N/Nc1nc(N/N=C/c2c(F)cccc2Cl)nc(N2CCCCC2)n1` gave a growth of 14.1%. For `NS(=O)(=O)c1cccc(Nc2nc(SCC(=O)c3ccc(Cl)cc3)nc3c2CCC3)c1`, the growth was 86.7%. In the case of `Cc1csc(/N=C(N)/N=C(\N)c2cccs2)n1`, the growth is reported as 85.1%. Compound `CC(C)=CCC[C@](C)(O)[C@H]1CC[C@]2(C)[C@@H]1CC[C@@H]1[C@@]3(C)CC[C@H](N)C(C)(C)[C@@H]3CC[C@]12C` has a growth of 67.8%. `Oc1[nH]c2ccc(Cl)cc2c1N=Nc1nc(N=Nc2c(O)[nH]c3ccc(Cl)cc23)nc(N2CCCCC2)n1` showed a growth of 88.1%. In the case of `CCCc1cc2cc(-n3nc(CC)c4c3CC(C)(C)CC4=O)cc(NC3CCC(O)CC3)c2c(=O)[nH]1` (stereo not given), the growth is reported as 19.6%. In the case of `Cn1cc(C2=C(c3coc4cc(Br)ccc34)C(=O)NC2=O)c2ccccc21`, the growth is reported as 50.5%. `COc1ccc(-c2c3c(cn2Cc2cccc(OC)c2)-c2oncc2CCC3)cc1` showed a growth of 76.1%. For `Cc1[nH]c(C(=O)Nc2ccc(C(N)=O)cc2N2CCOC(C)C2)c(Cl)c1Cl` (stereo not given), the growth was 98.4%.

From PubChem BioAssay (NCI)
